KB-3-1 cytotox: KB-3-1 parental cell cytotoxicity; Potency, µM (doses to about 46.1 µM), most hits filed as cytotoxic; hit rate 1.4% among 400,000; KB-3-1 viability, CellTiter-Glo ATP luminescence, 72 h; also: nearly all actives have a fitted effect of over 60% in size
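Using CellTiter-Glo luminescence, growth of non-resistant KB-3-1 adenocarcinoma cells is assessed 72 h after pin-tool compound addition at 37 °C. Normalized responses across the concentration series yield fitted curves.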
DT40 TDP1 no CPT: qHTS for Inhibitors of human tyrosyl-DNA phosphodiesterase 1 (TDP1): qHTS in cells in absence of CPT; DT40 Tdp1-/- hTDP1 cells, no CPT, ATP luminescence, 48 h; Potency, µM (doses to about 46.2 µM), inactives show at the top dose activity change, negative = growth inhibition, most hits filed as inhibitors; hit rate 15% among 420,000; AID 686978, 2013; also: nearly all actives have a fitted effect of over 55% in size
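Chicken DT40 Tdp1-/- cells complemented with human TDP1, screened without camptothecin (DMSO vehicle only), 400 cells/well. Compounds pin-transferred, cells incubated at 37 °C for at least 48 hr. Growth read as ATP-dependent luminescence (CellTiter-Glo, 30 min at RT).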
HT1080 IDH1KD tx: kills HT-1080 cells with IDH1 knockdown; HT-1080 IDH1 knockdown viability, ATP luminescence, 48 h; Potency, µM (titrated, usually from 46.1 µM), without a hit: top-dose activity, negative = toxicity, most hits filed as cytotoxic; hit rate 2% among 360,000; AID 686971;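 also: 0% = DMSO wells and -100% = cell-free medium wells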
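After a 2 h attachment period, IDH1KD HT-1080 cells took pin-transferred compound for 48 h at 37 °C; ATP-based luminescence after 10 min room-temperature reagent incubation reported viability.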
HT1080NT lethal: kills 2HG-producing HT-1080-NT fibrosarcoma cells | HT-1080-NT fibrosarcoma viability, CellTiter-Glo ATP luminescence, 48 h | Potency, µM (series often up to 46.1 µM), without a hit: at the highest dose activity, negative = less viability, actives largely listed as cytotoxic | hit rate 1.6% among 360,000 | AID 686970;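 also: NT is the 2HG producing partner of a matched IDH1 knockdown line; 0% = DMSO-treated cells and -100% = media-only wells without cells; nearly all actives have a fitted effect of over 55% in size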
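Viability of the 2HG-overproducing fibrosarcoma line after 48 hours of compound exposure at 37 degrees C was determined by luminescence with CellTiter-Glo, and concentration-effect curves were then fitted and categorized.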
DT40 TDP1 CPT: DT40-hTDP1 cell growth loss with CPT; Potency, µM (top dose mostly 46.2 µM), for the others: at the top dose activity change, negative = growth inhibition, hits mostly inhibitors; hit rate 12% among 420,000; chicken DT40 Tdp1-/-;hTDP1 cells + 20 nM CPT, ATP luminescence, 48 h; AID 686979; also: nearly all actives have a fitted effect of over 55% in size
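Cell growth measured by CellTiter-Glo luminescence after a minimum 48 h, 37 C compound exposure with 20 nM CPT in Tdp1-knockout DT40 cells stably expressing hTDP1, seeded 400/well; qHTS titration format.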
KB-V1 MDR tox: kills drug-selected multidrug resistant KB-V1 cells. KB-V1 MDR cells viability, CellTiter-Glo, 72 h. AID 1347076. hit rate 3.4% among 400,000. Potency, µM (doses to about 46.1 µM), actives largely listed as cytotoxic; also: nearly all actives have a fitted effect of over 60% in size
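KB-V1, DMEM (no phenol red) + 10% FBS; cpd pin-transferred, titration series; 72 h, 37 degrees C; CellTiter-Glo, luminescence. Data normalized, curve-fit.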
An asterisk follows results filed as active. This is a sample that favours compounds with a hit; in the whole collection about 19% have one here. Calls follow the shape of the dose curve; as a rule, active = well fitted curve in the direction sought with a large enough effect; inconclusive = small, poorly fitted or top-dose-only effect, or another doubt; inactive = no such curve, though single readings can be large; an effect the other way counts as inactive or inconclusive. Unless noted, % is scaled to controls: 0 for no effect and ±100 for the full control effect; potency is read from the fitted curve at half-maximal effect.

`Cc1nn(C)c2c1c(-c1ccccc1)cc(=O)n2Cc1c(F)cccc1Cl` gave KB-3-1 cytotox inactive, DT40 TDP1 no CPT inconclusive, DT40 TDP1 CPT inconclusive and KB-V1 MDR tox inactive.
CCCCNC(=O)C1(C)CCN1C(=O)c1sccc1C (centres undefined) was read as KB-3-1 cytotox inactive, DT40 TDP1 no CPT 1.8%, HT1080 IDH1KD tx 7.3%, HT1080NT lethal 21.4%, DT40 TDP1 CPT -21.0% and KB-V1 MDR tox inactive.
Screening CCOC(=O)N1CCC(NC(=O)c2ccc3c(c2)N(C)C(=O)/C(=C/c2cccc(OC)c2)S3)CC1 returned KB-3-1 cytotox inactive, DT40 TDP1 no CPT 18.4µM*, HT1080 IDH1KD tx -0.7%, HT1080NT lethal -1.0%, DT40 TDP1 CPT 18.4µM* and KB-V1 MDR tox inactive.
Screening Cc1cccc(NS(=O)(=O)c2ccc3c(c2)[C@H]2C=CC[C@H]2[C@@H](c2ccc(F)cc2)N3)c1 returned KB-3-1 cytotox inactive, DT40 TDP1 no CPT 10.3µM*, DT40 TDP1 CPT 10.3µM* and KB-V1 MDR tox inactive.
For Cc1ccc(C(O)c2ncc(-c3ccccc3Cl)[nH]2)cc1F (centres undefined) the results were KB-3-1 cytotox inactive, DT40 TDP1 no CPT inconclusive, HT1080 IDH1KD tx -22.6%, HT1080NT lethal -11.4%, DT40 TDP1 CPT inconclusive and KB-V1 MDR tox inactive.
`O=S(=O)(NCCSc1nc2ccccc2o1)c1ccccc1` gave KB-3-1 cytotox inactive, DT40 TDP1 no CPT 16.4µM*, HT1080 IDH1KD tx 3.5%, HT1080NT lethal 1.6%, DT40 TDP1 CPT 16.4µM* and KB-V1 MDR tox inactive.
Screening COc1ccc2[nH]c(=O)c(CNc3cc(C)ccc3C)cc2c1 returned KB-3-1 cytotox inactive, DT40 TDP1 no CPT 14.6µM*, HT1080 IDH1KD tx -28.3%, HT1080NT lethal inconclusive, DT40 TDP1 CPT 14.6µM* and KB-V1 MDR tox inactive.
Screening CCOC(=O)c1c(C)n(-c2ccc(F)cc2)c2ccc(O)cc12 returned KB-3-1 cytotox inactive, DT40 TDP1 no CPT -2.3%, HT1080 IDH1KD tx 1.0%, HT1080NT lethal -1.2%, DT40 TDP1 CPT 4.1% and KB-V1 MDR tox inactive.
CN(C)CCCN(C(=O)C1COc2ccccc2O1)c1nc2ccc(F)cc2s1 (centres undefined) was read as KB-3-1 cytotox inactive, DT40 TDP1 no CPT inconclusive, HT1080 IDH1KD tx 7.7%, HT1080NT lethal 12.4%, DT40 TDP1 CPT inconclusive and KB-V1 MDR tox inactive.
CCC(=O)c1c(CC)c2n3c1CC[C@H]3CCC2 was read as KB-3-1 cytotox inactive, DT40 TDP1 no CPT -21.0%, HT1080 IDH1KD tx 0.1%, HT1080NT lethal -3.4%, DT40 TDP1 CPT -12.7% and KB-V1 MDR tox inactive.
`CCOCCCNC(=O)c1ccc(NC(=O)N2CCCCc3ccccc32)cc1` gave KB-3-1 cytotox inactive, DT40 TDP1 no CPT inconclusive, DT40 TDP1 CPT inconclusive and KB-V1 MDR tox inactive.
CCC(C)NC(=O)CCCc1nnc2n(CC(C)C)c(=O)c3sccc3n12 (centres undefined) was read as DT40 TDP1 no CPT -9.9% and DT40 TDP1 CPT 2.0%.
CCc1c(C)nc2nncn2c1NCc1ccc(OC)cc1 was read as DT40 TDP1 no CPT 18.4µM* and DT40 TDP1 CPT 16.4µM*.
For CC1CN(S(=O)(=O)c2ccc(F)cc2)C(C)N1C(=O)N1CCOCC1 (centres undefined) the results were KB-3-1 cytotox inactive, DT40 TDP1 no CPT -12.0%, HT1080 IDH1KD tx 16.5%, HT1080NT lethal 22.2%, DT40 TDP1 CPT -4.6% and KB-V1 MDR tox inactive.
`COc1ccc2[nH]c3c(N4CCc5ccccc5C4)ncnc3c2c1` gave KB-3-1 cytotox 2.59µM*, DT40 TDP1 no CPT 1.3µM*, HT1080 IDH1KD tx 10.3µM*, HT1080NT lethal 2.31µM*, DT40 TDP1 CPT 1.16µM* and KB-V1 MDR tox 2.59µM*.
For COc1ccc(NC(=O)CC2C(=O)N(c3ccc(OC)cc3)C(=O)N2C(C)C)cc1 (centres undefined) the results were KB-3-1 cytotox inactive, DT40 TDP1 no CPT -4.8%, HT1080 IDH1KD tx 2.2%, HT1080NT lethal 10.7%, DT40 TDP1 CPT 3.5% and KB-V1 MDR tox inactive.
For CC(=O)NC1C(OC2OC(CC(O)C3OC([N+]4=CCC(=O)NC4=O)C(O)C3O)C(O)C(O)C2NC(=O)/C=C/CCCCCCCCC(C)C)OC(CO)C(O)C1O (centres undefined) the results were DT40 TDP1 no CPT 0.0904µM* and DT40 TDP1 CPT 0.114µM*.
For COc1ccc2cc(C(=O)NCc3ccccc3)c(=Nc3ccc(C(=O)O)cc3)oc2c1 the results were KB-3-1 cytotox inactive, DT40 TDP1 no CPT 13µM*, HT1080 IDH1KD tx -0.7%, HT1080NT lethal -2.2%, DT40 TDP1 CPT inconclusive and KB-V1 MDR tox inactive.
Screening Cc1ccc(N(C)S(=O)(=O)c2ccc3[nH]cc(C(=O)O)c(=O)c3c2)cc1C returned DT40 TDP1 no CPT -14.6% and DT40 TDP1 CPT -0.7%.
CN(C)c1ccc(-c2ccnc3c2CC(C)(C(=O)NCCc2ccccc2)O3)cc1 (centres undefined) was read as KB-3-1 cytotox inactive, DT40 TDP1 no CPT inconclusive, HT1080 IDH1KD tx -16.2%, HT1080NT lethal -6.6%, DT40 TDP1 CPT 29.1µM* and KB-V1 MDR tox inactive.
O=C(Nc1ccc(Nc2ccncc2)cc1)c1ccc([N+](=O)[O-])cc1 was read as KB-3-1 cytotox inactive, DT40 TDP1 no CPT 14.6µM*, HT1080 IDH1KD tx -1.9%, HT1080NT lethal inconclusive, DT40 TDP1 CPT 20.6µM* and KB-V1 MDR tox inactive.
Screening COc1ccc(NC(=O)C2Cc3c(-c4ccc(Cl)cc4)ccnc3O2)cc1OC (centres undefined) returned KB-3-1 cytotox inactive, DT40 TDP1 no CPT 18.4µM*, HT1080 IDH1KD tx inconclusive, HT1080NT lethal -6.7%, DT40 TDP1 CPT inconclusive and KB-V1 MDR tox inactive.
COc1cc(C(=O)OCC(=O)N2CCN(C(C)=O)CC2)ccc1OCC(C)C was read as KB-3-1 cytotox inactive, DT40 TDP1 no CPT -5.6%, HT1080 IDH1KD tx -3.3%, HT1080NT lethal -0.2%, DT40 TDP1 CPT 8.4% and KB-V1 MDR tox inactive.
Screening COc1cc(NC(=O)COc2ccc(-n3cnnn3)cc2)cc(OC)c1OC returned KB-3-1 cytotox inactive, DT40 TDP1 no CPT inconclusive, HT1080 IDH1KD tx -0.9%, HT1080NT lethal -9.2%, DT40 TDP1 CPT 23.1µM* and KB-V1 MDR tox inactive.

Compound activity deposited in PubChem BioAssay by National Center for Advancing Translational Sciences (NCATS).
